# Activity calls are given as the source filed them. Calls follow the shape of the dose curve; as a rule, active = well fitted curve in the direction sought with a large enough effect; inconclusive = small, poorly fitted or top-dose-only effect, or effect the other way, or another doubt; inactive = no such curve, though single readings can be large or run the other way.
# Assay: qHTS of Nrf2 Activators: LOPAC Validation (AID 624149); also: 0% is about no effect
# Details: Nrf2/ARE reporter cell assay; series mostly up to 46.1 µM; activation: at the top concentration
# Summary of the method: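 Following overnight seeding in 5% FBS OPTI-MEM, AREc32_Fluc cells receive compounds for a 24 hr incubation at 37 deg C with 5% CO2. Steady-Glo is added, and after 30 min at RT luminescence is recorded.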
Compound,activation,outcome
CC(C)=CCOc1c2occc2cc2ccc(=O)oc12,0.974% (inactive),–
CCC1(C2=NCCN2)Cc2ccccc2O1 (configuration not stated),-1.68% (inactive),–
c1ccc(C2CC2)c(OCC2=NCCN2)c1,0.731% (inactive),–
Cc1ccc(S(=O)(=O)N[C@@H](CCCCN)C(=O)CCl)cc1,-1.89% (inactive),–
CC[C@@H](CO)NC(=O)[C@@H]1C=C2c3cccc4c3c(cn4C)C[C@H]2N(C)C1,-1.58% (inactive),–
C=C(C)[C@H]1Cc2c(ccc3c2O[C@@H]2COc4cc(OC)c(OC)cc4[C@@H]2C3=O)O1,-1.53% (inactive),–
Nc1ccncc1,0.977% (inactive),–
CC(=O)[C@H]1CC[C@H]2[C@@H]3CC[C@H]4C[C@](C)(O)CC[C@]4(C)[C@H]3CC[C@]12C,-1.98% (inactive),–
COC[C@H]1OC(=O)c2coc3c2[C@@]1(C)C1=C(C3=O)C2CCC(=O)[C@@]2(C)C[C@H]1OC(C)=O (some centres not stated),6.51% (inactive),–
O=c1[nH]c2ccccc2n1CCCN1CCC(n2c(=O)[nH]c3cc(Cl)ccc32)CC1,-2.51% (inactive),–
NN=C(N)N,–,inactive
C[C@@H]1O[C@@H](O[C@H]2C[C@@H](O)[C@]3(CO)[C@H]4[C@H](O)C[C@]5(C)[C@@H](C6=CC(=O)OC6)CC[C@]5(O)[C@@H]4CC[C@]3(O)C2)[C@H](O)[C@H](O)[C@H]1O,-3.09% (inactive),–
CC(=O)[C@H]1CC[C@H]2[C@@H]3CC[C@H]4C[C@H](O)CC[C@]4(C)[C@H]3C(=O)C[C@]12C,-0.24% (inactive),–
CCCN1CCC[C@@H]2Cc3nc(N)ncc3C[C@H]21,-1.86% (inactive),–
NCC1(CC(=O)O)CCCCC1,-2.11% (inactive),–
Cc1cccc(C)c1NC1=NCCCS1,-1.38% (inactive),–
N#CC(C#N)=Cc1ccc(O)c(O)c1,1.78% (inactive),–

# Reference: PubChem BioAssay (NCATS)
